Test results from PubChem BioAssay AID651681 (Broad Institute, 2012).
The source made the active and inactive calls.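 The calls were made as follows: active = compound with fitted CDK2 half-maximal potency at or below twice its top tested dose; inconclusive = flat curve near 30 to 70% inhibition, or poor fit; inactive = the rest.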

The compounds below were run against Cyclin-dependent kinase 2 (Homo sapiens) + Cyclin-A2 (Homo sapiens) (UniProt P20248+P24941) (assay: CDK2/cyclin A inhibitors, off-target check, dose response, selectivity assay for Dyrk1A inhibitor project, biochemical, dry powder, set 3 (AID 651681)). Details: CDK2/cyclin A ADP-Glo luminescence, histone H1 peptide; series mostly up to 10 µM.
Chain of Cyclin-dependent kinase 2 (Homo sapiens) + Cyclin-A2 (Homo sapiens) (P20248 whole entry, looked up, one chain of several): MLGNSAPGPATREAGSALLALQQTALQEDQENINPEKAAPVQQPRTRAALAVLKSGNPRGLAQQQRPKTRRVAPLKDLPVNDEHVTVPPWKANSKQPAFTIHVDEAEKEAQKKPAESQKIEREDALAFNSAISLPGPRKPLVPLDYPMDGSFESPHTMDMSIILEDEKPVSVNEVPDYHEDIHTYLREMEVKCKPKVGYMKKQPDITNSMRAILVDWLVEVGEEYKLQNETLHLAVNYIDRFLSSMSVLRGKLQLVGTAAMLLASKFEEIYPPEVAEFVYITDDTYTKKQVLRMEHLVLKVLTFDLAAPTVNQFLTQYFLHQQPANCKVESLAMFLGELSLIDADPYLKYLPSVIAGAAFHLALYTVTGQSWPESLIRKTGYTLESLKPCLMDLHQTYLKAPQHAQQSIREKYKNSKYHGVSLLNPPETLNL

SMILES	outcome
COc1ccc(OC)c(C2=Nn3c(nnc3-c3ccccc3)SC2)c1	inactive
Cc1csc(NC(=O)C2CCCN(S(=O)(=O)c3cccc4nonc34)C2)n1 (configuration not stated)	inactive
CN(CC(=O)Nc1nccs1)S(=O)(=O)c1ccc(Cl)cc1	inactive
COc1ccc2c(Cl)c(C(=O)NCc3cccnc3)sc2c1	inactive
COc1cccc(C2=Nn3c(nnc3-c3ccccc3)SC2)c1	inactive
COc1ccc(CNC(=O)c2sc3ccccc3c2Cl)cc1	inactive
CN(CC(=O)Nc1nc2ccccc2s1)S(=O)(=O)c1ccc(Cl)cc1	inactive
COc1ccc2c(Cl)c(C(=O)NC(C)C)sc2c1	inactive
COc1ccc2nc(NC(=O)C3CCN(S(=O)(=O)c4cccnc4)CC3)sc2c1	inactive
COc1ccc(-c2csc(NC(=O)CSCC(=O)N3CCCC3)n2)cc1	inactive
COc1ccc2nc(NC(=O)C3CCN(S(=O)(=O)c4ccc(C)cc4)CC3)sc2c1	inactive
COc1ccc2c(Cl)c(C(N)=O)sc2c1	inactive
O=C(NCc1ccco1)c1sc2ccccc2c1Cl	inactive
COc1ccc2nc(NC(=O)C3CCCN(S(=O)(=O)c4cccc5nsnc45)C3)sc2c1 (configuration not stated)	inactive
Cc1sc(NC(=O)CSCc2ccccc2)nc1-c1ccccc1	inactive
Cc1ccccc1S(=O)(=O)Cc1ccc(C(=O)NC(C)c2ccc3c(c2)OCCO3)o1 (configuration not stated)	inactive
COc1ccc(C2=Nn3c(nnc3-c3ccncc3)SC2)cc1	inactive
COc1ccc2c(Cl)c(C(=O)NCc3ccccc3)sc2c1	inactive
CN(CC(=O)Nc1nc2ccc(Cl)cc2s1)S(=O)(=O)c1ccc(C#N)cc1	inactive
Cc1cccc2sc(NC(=O)CN(C)S(=O)(=O)c3ccc(Cl)cc3)nc12	inactive
CCOc1ccc2nc(NC(=O)COc3ccc(Cl)c(OC)c3)sc2c1	inactive
COc1ccc2nc(NC(=O)C3CCCN(S(=O)(=O)c4cccc5nonc45)C3)sc2c1 (configuration not stated)	inactive
